Test results as given in PubChem BioAssay AID504433 (National Center for Advancing Translational Sciences (NCATS), 2011).
Where “and” joins values, the source holds several entries; their conditions need not be identical. Equal entries are not always repeated. Results filed as inconclusive are left out. A call without a number means that no potency is given here. Calls of active or inactive are those of the source. Calls follow the shape of the dose curve; as a rule, active = well fitted inhibition curve with a large enough effect; inconclusive = small, poorly fitted or top-dose-only effect; inactive = flat fitted curve, though single readings scatter.

Experiment: Secondary Assay for lipid storage modulators: Cytotoxcity for probe SAR round 2
Settings: Drosophila S3 cells viability, CellTiter-Glo ATP luminescence, 24 h; series mostly up to 46.1 µM
Source text: NIH Molecular Libraries Probe Production Centers Network [MLPCN] NIH Chemical Genomics Center [NCGC] MLPCN Grant: 1 R03 MH085686-01 Assay Submitter (PI): Beller, Mathias; Max-Planck-Institut fur Biophysikalische Chemie, Germany. NCGC Assay Overview: Storing lipids as a reservoir for energy or the anabolism of elementary metabolites is a common feature of probably all cells and is conserved from bacteria to humans. The universal cellular lipid storage organelle is the so-called lipid storage droplet (LD). Although ubiquitous, LDs share a simple structure composed of a hydrophobic core that harbors the storage lipids, which is shielded by a droplet-specific phospholipid monolayer to which proteins are attached. The current model of LD biogenesis involves an incorporation of the lipid core into the membrane leaflets of the endoplasmic reticulum (ER) followed by a subsequent budding-like maturation of a LD, which ultimately pinches off. Once released, LD volume can increase by localized lipogenesis or fusion of existing droplet. Storage lipids are re-mobilized enzymatically by lipase activity. Lipase regulation in the adipocyte is heavily studied and involves multiple components including catecholamine signaling, the LD-associated proteins Perilipin and comparative gene identification (CGI-58) and at least two lipases named hormone sensitive lipase (HSL) and adipocyte triglyceride lipase (ATGL). LD regulation outside of the adipocyte is poorly understood and only few components are known. However, there is an urgent need to learn more about ectopic fat depots as mislocalized storage of lipids, for example in the liver or muscle, is an eminent health problem associated with insulin resistance or the metabolic syndrome. We developed a laser-scanning cytometer assay to enable 1,536-well screening and combined the results of the small molecules screen with an RNAi database based on lipid storage. The compound was tested here for cytotoxcity using CellTiter-Glo.
Assay Protocol Summary: Cytotoxcity assay was performed with embryonic Drosophila S3 cells (Bloomington Drosophila Genomics Resource Center [DGRC]). We dispensed 4 uL of cells at 1.25 x 10^6 cells/mL into Greiner solid white 1,536-well plates with a bottle-valve solenoid-based dispenser (Aurora) to obtain 5,000 cells/well. A total of 23 nL of compound solution of different concentrations were transferred to the assay plates using a Kalypsys pin tool equipped with a 1,536-pin array containing 10-nL slotted pins (FP1S10, 0.457-mm diameter, 50.8 mm long; V&P Scientific). One microliter of oleic acid (400 uM) was added, and the plate was lidded with stainless steel rubber gasket lined lids containing pinholes. After 24 hrs of incubation at 24 degrees Celsius and 95% humidity, 4 uL of CellTiter-Glo (Promega) was added to the wells. Luminescence was detected on the Perkin Elmer ViewLux.

Which Potency does the source give for `CCOC(=O)C1CCN(C(=O)C(C)(C)NC(=O)Nc2ccc(OC)c(Cl)c2)CC1` here?
The Potency was “inactive”.

Which Potency does the source give for `CC(C)(C)OC(=O)NCCOCCOCCOc1ccc(-n2ncc3c2CCCC3NC(=O)c2ccccn2)cc1` (configuration not stated) here?
Its Potency is 3.15 µM (active).

Which Potency does the source give for `CCOC(=O)C1CCN(C(=O)C(C)(C)NC(=O)Nc2ccc3c(c2)CCC3)CC1` here?
Its Potency is “inactive”.

With `CC(C)(C)OC(=O)NCCOCCOCCOc1cccc(-n2ncc3c2CCCC3NC(=O)c2ccccn2)c1` (configuration not stated) as the compound, how does the Potency read?
Its Potency is 5.6 µM (active).

Which Potency does the source give for `CCOC(=O)C1CCN(C(=O)C(C)(C)NC(=O)Nc2ccccc2Cl)CC1` here?
Its Potency is “inactive”.

For `O=C(N[C@H]1CCCc2c1cnn2-c1ccc(F)cc1F)c1ccccn1`, which Potency is on record?
The Potency was “inactive”.

Which Potency does the source give for `CCNC(=O)C1CCN(C(=O)C(C)(C)NC(=O)Nc2ccccc2Cl)CC1` here?
The Potency was “inactive”.

For `CCN(CC)C(=O)C1CCN(C(=O)C(C)(C)NC(=O)Nc2ccccc2Cl)CC1`, which Potency is on record?
Its Potency is “inactive”.

With `CCOC(=O)C1CCN(C(=O)C(C)(C)NC(=O)Nc2ccc(N(C)C)cc2)CC1` as the compound, how does the Potency read?
Its Potency is “inactive”.

For `CCOC(=O)C1CCN(C(=O)C(C)(C)NC(=O)Nc2ccc(N)cc2)CC1`, which Potency is on record?
Its Potency is “inactive”.

With `CCOC(=O)C1CCN(C(=O)C(C)(C)NC(=O)Nc2ccc(CN3CCOCC3)cc2)CC1` as the compound, how does the Potency read?
Its Potency is “inactive”.

Which Potency does the source give for `CCOC(=O)C1CCN(C(=O)C(C)(C)NC(=O)Nc2ccc(C#N)cc2)CC1` here?
The Potency was “inactive”.

Which Potency does the source give for `CC(C)(NC(=O)Nc1ccccc1Cl)C(=O)N1CCC(C(=O)O)CC1` here?
Its Potency is “inactive”.

Which Potency does the source give for `O=C(NC1CCCc2c1cnn2-c1ccc(F)cc1F)c1ccccc1` (configuration not stated) here?
Its Potency is 4.99 µM (active).

For `O=C(NC1CCCc2c1cnn2-c1ccc(F)cc1F)c1cccs1` (configuration not stated), which Potency is on record?
The Potency was 5.6 µM (active).

For `CCOC(=O)C1CCN(C(=O)C(C)(C)NC(=O)Nc2cccc(-c3csc(C)n3)c2)CC1`, which Potency is on record?
The Potency was “inactive”.

Which Potency does the source give for `CCOC(=O)C1CCN(C(=O)C(C)(C)NC(=O)Nc2ccc(Cl)cc2Cl)CC1` here?
The Potency was “inactive”.

With `CCOC(=O)C1CCN(C(=O)C(C)(C)NC(=O)Nc2ccc3ccccc3c2)CC1` as the compound, how does the Potency read?
The Potency was “inactive”.

With `CCOC(=O)C1CCN(C(=O)C(C)(C)NC(=O)Nc2cccc(OC)c2)CC1` as the compound, how does the Potency read?
The Potency was “inactive”.

With `CCOC(=O)C1CCN(C(=O)C(C)(C)NC(=O)Nc2cccc(C(=O)OC)c2)CC1` as the compound, how does the Potency read?
The Potency was “inactive”.

With `O=C(NC1CCCc2c1cnn2-c1ccc(F)cc1F)c1ccccn1` (configuration not stated) as the compound, how does the Potency read?
Its Potency is 7.05 µM (active) and 11.2 µM (active).

For `CCOC(=O)C1CCN(C(=O)C(C)(C)NC(=O)Nc2ccc(F)c(F)c2)CC1`, which Potency is on record?
Its Potency is “inactive”.
